RE007 growth inh – less growth of the S. pombe RE007 Vpr strain; S. pombe RE007 Vpr strain, BacTiter-Glo ATP luminescence, 24 h; Potency, µM (top dose mostly 92.2 µM), without a hit: at the highest dose activity change, negative = less growth, usual class: inhibitors; 360,000 compounds, 0.21% hits; AID 651644; active = well fitted falling curve with a large enough effect; inconclusive = small, poorly fitted or top-dose-only effect; inactive = no such curve, though single readings can be large or run the other way; also: nearly all actives have a fitted effect of over 50% in size
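Fission yeast strain RE007, carrying one chromosomally integrated HIV-1 vpr copy, was seeded at OD 0.01 in PMG+AL medium with 23 nL pinned compound. After 24 h at 30 °C and 99% humidity, viability was read by BacTiter-Glo luminescence.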
Giardia FBPA inh-1 – inhibitors of Giardia lamblia fructose-1,6-bisphosphate aldolase; A8B2U2; purified Giardia FBPA; Potency, µM (series often up to 59.6 µM), for inactives: at the top dose activity, negative = inhibition, usual class: inhibitors; 290,000 compounds, 0.71% hits; AID 2451; also: nearly all actives have a fitted effect of over 55% in size
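Giardia FBPA (40 nM reagent) was preincubated 10 min at RT with compound (up to 57.5 uM final), then substrate plus GAPDH/TPI/NAD/arsenate coupling system with diaphorase/resazurin was added; resorufin fluorescence (525/598 nm) was read after 20 min.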
TbPYK inhibitor – blocks Trypanosoma brucei pyruvate kinase. TbPYK enzyme, Kinase-Glo Plus ATP luminescence, 45 min. Q57TT1. Potency, µM (series often up to 76.8 µM), without a hit: at the highest dose activity, negative = inhibition, actives largely listed as inhibitors. 410,000 compounds, 0.12% hits; also: nearly all actives have a fitted effect of over 50% in size
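Activity of T. brucei pyruvate kinase was followed by Kinase-Glo Plus luminescence after the enzyme reacted 45 min at room temperature with 130 uM ADP (final) and substrate. Test compounds were added before ADP at multiple concentrations.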
AmpC inh no detg – inhibitors of E. coli AmpC beta-lactamase without detergent; P00811; AmpC nitrocefin hydrolysis, absorbance 480 nm, 0.0001% Triton; Potency, µM (series often up to 57.1 µM), without a hit: at the top dose activity change, negative = inhibition, usual class: inhibitors; 330,000 compounds, 0.52% hits; AID 485341;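 also: plate controls were no compound for no effect and no enzyme for full effect; nearly all actives have a fitted effect of over 20% in size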
Target sequence (P00811 whole entry, looked up): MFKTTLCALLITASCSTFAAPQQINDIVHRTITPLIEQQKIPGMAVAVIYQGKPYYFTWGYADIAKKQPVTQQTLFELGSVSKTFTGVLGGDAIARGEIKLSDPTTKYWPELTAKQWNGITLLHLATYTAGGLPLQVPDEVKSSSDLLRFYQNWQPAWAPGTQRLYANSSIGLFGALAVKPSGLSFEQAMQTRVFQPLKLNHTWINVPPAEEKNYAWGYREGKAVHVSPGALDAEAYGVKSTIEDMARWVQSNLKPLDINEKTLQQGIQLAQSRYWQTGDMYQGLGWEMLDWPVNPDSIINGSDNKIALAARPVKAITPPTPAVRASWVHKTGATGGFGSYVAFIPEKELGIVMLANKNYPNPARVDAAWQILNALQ
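AmpC (5.3 nM in the dispensed reagent) in 20 mM phosphate pH 7.0 with 0.01% (detergent screen) or 0.0001% Triton X-100 was preincubated with compounds for 15 min at room temperature. Nitrocefin was then added from an 800 uM solution, and hydrolysis was followed at 480 nm.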
LmPK inh – LmPK (Leishmania mexicana) enzyme inhibition; Q27686; purified LmPK, Kinase-Glo ATP luminescence, 1 h; 290,000 compounds, 0.37% hits; Potency, µM (highest dose often 57.5 µM), for the others: top-dose activity change, negative = inhibition, hits mostly inhibitors
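Screened at intermediate enzyme activity to detect both inhibitors and activators: LmPK at 0.1 nM, with a 0.5 nM enzyme column as activation reference. PEP 0.5 mM, ADP 0.1 mM; ATP detected by luminescence after 1 h.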
AmpC detergent – blocks E. coli AmpC beta-lactamase in detergent assay | Potency, µM (titrated, usually from 114 µM), for inactives: at the highest dose activity change, negative = inhibition, actives largely listed as inhibitors | 370,000 compounds, 0.041% hits | P00811 | AmpC hydrolysis of nitrocefin, absorbance 480 nm, 0.01% Triton;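 also: 0% = no-compound wells and -100% = no-enzyme wells; nearly all actives have a fitted effect of over 25% in size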
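20 mM phosphate pH 7.0 + 0.01% (detergent screen) or 0.0001% Triton X-100; 5.3 nM AmpC reagent; cpd preinc 15 min RT; nitrocefin (800 uM stock) to start; A480 q20 s × 4 min; Activity was normalised to no-enzyme and no-compound control wells.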
Giardia growth – blocks growth of Giardia lamblia trophozoites; shares compounds with Giardia FBPA inh-1; Giardia lamblia trophozoite growth inhibition; Potency, µM (titrated, usually from 57.5 µM), inactives show at the highest dose activity change, negative = inhibition, actives largely listed as inhibitors; 1,500 compounds, 5% hits; AID 2785;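 also: trophozoites exposed to compound for 48 h at 37 °C; nearly all actives have a fitted effect of over 70% in size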
Mammal cell tox – toxic to mammalian cells in Giardia aldolase counter-screen. Potency, µM (highest dose often 57.5 µM), for the others: at the highest dose viability change, negative = toxicity, hits mostly inhibitors. shares compounds with Giardia FBPA inh-1. mammalian cell viability counter-screen, qHTS. AID 2786. 1,500 compounds, 4% hits;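 also: Chinese hamster ovary cells used as mammalian cytotoxicity surrogate; viability measured as cellular ATP by luminescence; compound exposure lasted 48 h before reading; nearly all actives have a fitted effect of over 60% in size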
Giardia FBPA inh-2 – confirmation of Giardia fructose-bisphosphate aldolase inhibitors; shares compounds with Giardia FBPA inh-1; purified Giardia aldolase enzyme activity, qHTS; Potency, µM (series often up to 57.5 µM), inactives show top-dose activity change, negative = inhibition, most hits filed as inhibitors; 1,500 compounds, 5% hits; AID 2787; also: nearly all actives have a fitted effect of over 45% in size
Rabbit aldolase – rabbit FBP aldolase inhibition by Giardia aldolase hits. shares compounds with Giardia FBPA inh-1. Rabbit muscle FBPA enzyme inhibition, selectivity counter-screen. Potency, µM (titrated, usually from 57.5 µM), inactives show top-dose activity, negative = inhibition, actives largely listed as inhibitors. 1,500 compounds, 4% hits; also: nearly all actives have a fitted effect of over 60% in size
Target sequence (P00883 whole entry, looked up): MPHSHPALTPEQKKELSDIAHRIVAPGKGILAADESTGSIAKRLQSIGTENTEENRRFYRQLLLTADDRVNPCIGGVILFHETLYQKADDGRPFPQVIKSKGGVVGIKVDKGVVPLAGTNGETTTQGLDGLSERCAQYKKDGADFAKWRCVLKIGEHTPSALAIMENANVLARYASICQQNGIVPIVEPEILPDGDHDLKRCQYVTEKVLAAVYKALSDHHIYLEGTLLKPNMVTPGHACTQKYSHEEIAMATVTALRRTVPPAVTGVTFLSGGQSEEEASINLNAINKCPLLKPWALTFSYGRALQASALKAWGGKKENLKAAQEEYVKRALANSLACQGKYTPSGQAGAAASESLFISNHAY
GAPDH coupling – GAPDH inhibition flagged for Giardia aldolase hits; shares compounds with Giardia FBPA inh-1; GAPDH coupling enzyme counterscreen, biochemical, qHTS; Potency, µM (doses to about 57.5 µM), for the others: top-dose activity change, negative = inhibition, hits mostly inhibitors; 1,500 compounds, 6% hits; AID 2795; also: nearly all actives have a fitted effect of over 55% in size
An asterisk follows results filed as active; ? = inconclusive; nt = not tested or not shown; [ ] = another dose, or the depositor's remark. A selection: hits, their analogues and other compounds. The true share with any hit is near 1.4%. Unless noted, calls follow the shape of the dose curve; as a rule, active = well fitted curve in the direction sought with a large enough effect; inconclusive = small, poorly fitted or top-dose-only effect, or another doubt; inactive = no such curve, though single readings can be large; an effect the other way counts as inactive or inconclusive. Unless noted, % is scaled to controls: 0 for no effect and ±100 for the full control effect; potency is read from the fitted curve at half-maximal effect.

SMILES | RE007 growth inh | Giardia FBPA inh-1 | TbPYK inhibitor | AmpC inh no detg | LmPK inh | AmpC detergent | Giardia growth | Mammal cell tox | Giardia FBPA inh-2 | Rabbit aldolase | GAPDH coupling
COc1ccccc1-n1c(-c2cc(-c3ccc(F)cc3)n[nH]2)n[nH]c1=S | 8% | 2% | ? | -40% | -28% | -7% | nt | nt | nt | nt | nt
CC(=O)c1ccc(NC(=O)C2=CC(c3ccc(C)cc3)=NS(=O)(=O)N2C)cc1 | nt | nt | 8% | nt | nt | -10% | nt | nt | nt | nt | nt
COc1ccc(-c2cc(-c3ccco3)[nH]c(=O)c2C#N)cc1 | 0% | 20µM* | 3% | -36% | 12% | -11% | -29% | -7% | -12% | -1% | -1%
COc1cc(CC(=O)Nc2nccs2)cc(OC)c1OC | -6% | 1% | 1% | -5% | -5% | -15% | nt | nt | nt | nt | nt
CN1CCN(C(=S)c2ccc(Br)cc2)CC1 | -11% | 16µM* | ? | -12% | 5% | 7% | -9%[10.4 µM] | 2% | -26% | ? | ?
CN(Cc1ccco1)S(=O)(=O)c1nnc(NC(=O)c2ccc(F)cc2)s1 | -4% | 20µM* | -11% | -20% | -9% | ? | 7%[10.4 µM] | 8% | ? | 32µM* | 20µM*
COc1cccc(Cn2c(C)c(CNCc3cccc(C)c3)c(C(=O)O)c2C)c1 | nt | nt | 2% | nt | nt | -8% | nt | nt | nt | nt | nt
O=S(=O)(NNc1nccc(C(F)(F)F)n1)c1cccc(Cl)c1Cl | 0% | 16µM* | -9% | -13% | -4% | -4% | 23% | -2% | ? | ? | ?
Cn1c(=O)c2c(nc(NN=C3CCCC3)n2C)n(C)c1=O | -21% | 16µM* | -1% | 0% | -4% | 3% | 11% | -4% | -12% | 2% | -4%
O=C(NC(=S)N1CCN(C/C=C/c2ccccc2)CC1)c1cccnc1 | -17% | 11µM* | ? | 16% | -3% | 1% | 11% | 10% | -3% | 7% | -1%
Cc1cccc(NC2=C/C(=N/S(=O)(=O)c3cccs3)c3ccccc3C2=O)c1 | -3% | 0.2µM* | -30% | -39% | -15% | -11% | 16µM* | 20µM* | ? | -15% | 2.5µM*
CN(c1ccccc1)S(=O)(=O)c1ccc(C(=O)Nc2nnc(C3=COCCO3)o2)cc1 | 14% | 11µM* | 1% | -44% | 12% | 3% | ? | 22% | 3% | 15% | -9%
Cc1nnc(SCC2=C(C(=O)O)N3C(=O)C(NC(=O)c4cccc(F)c4F)C3SC2)s1 (stereo not drawn) | 14% | 14µM* | -6% | -17% | 0% | 2% | 5%[10.4 µM] | -6% | 1% | -6% | 6%
Cc1ccc2nc(-c3ccc(O)c(O)c3)cn2c1 | 17% | ? | -23% | -28% | ? | -2% | nt | nt | nt | nt | nt
Cc1cc(C(=O)CSc2nnnn2-c2ccccc2)c(C)n1-c1ccc2c(c1)OCO2 | 11% | -10% | -3% | -42% | 2% | 4% | nt | nt | nt | nt | nt
COC(=O)C/C=C\[C@@H](C)[C@@H](/C=N\OC[C@@H](C)[C@H](OCc1ccccc1)C(C)C)NS(=O)(=O)c1ccc(C)cc1 | nt | 0%[12.9 µM] | nt | nt | nt | nt | nt | nt | nt | nt | nt
O=C1C=C(O)c2cccc(O)c2C1=O | ? | 5.6µM* | -4% | -47% | -2% | -6% | 3%[10.4 µM] | 19% | ? | -21% | ?
COc1ccc(NC(=S)NC(=O)c2cccnc2)cc1 | -4% | 7.9µM* | 1% | -20% | 0% | -8% | 22µM* | 5% | 6% | 4% | 4%
NS(=O)(=O)c1ccc(NC(=S)N2CCC(O)CC2)cc1 | 2% | 16µM* | -11% | -6% | 0% | 0% | ? | 17% | 4% | 13% | 4%
C/C(=N\Nc1nc2ccccc2c(=O)n1O)c1ccco1 | 7% | -11% | -6% | -14% | 1% | -1% | nt | nt | nt | nt | nt
Cc1c(C(=O)N2CCCCCC2)c(S(=O)(=O)Nc2ccc(OC(F)(F)F)cc2)c(C)n1C | nt | nt | -7% | nt | nt | 25% | nt | nt | nt | nt | nt
COc1ccc(Nc2cc(C)c3ccc(O)cc3n2)cc1 | -1% | -25% | 0% | -33% | 2% | -7% | -1%[38.3 µM] | 12% | ? | ? | ?
CCOc1cc(C(=O)NCC(c2ccc(N(C)C)cc2)N2CCOCC2)cc(OCC)c1OCC (stereo not drawn) | nt | nt | -12% | nt | nt | 8% | nt | nt | nt | nt | nt
CC12C(=O)N(c3ccccn3)C(=O)C1C1C=CC2C1 (stereo not drawn) | 29% | -1% | 2% | -8% | 11% | 0% | nt | nt | nt | nt | nt
COc1ccc(C2CC(c3ccccc3C)n3nc(N)nc3N2)cc1 (stereo not drawn) | -2% | 2% | 1% | ? | 5% | -14% | nt | nt | nt | nt | nt
